Here are results for 39 compounds from ChEMBL document CHEMBL1157539, “Thousands of chemical starting points for antimalarial lead identification” (Nature, 2010).

The subject of this experiment is HepG2. As to the kind of experiment: GSK_TCMDC: Percent inhibition of human HepG2 cell line. Test compounds present at 10uM. The format is functional.
`Cc1ccc(C(=O)Nc2ccc(Nc3ccnc4cc(-c5ccncc5)ccc34)cc2O)cc1`: the Inhibition is given as 14%.

As for `Cc1cccc2c(/C=C/C(=O)NC3CCC(CCN4CCc5ccc(C#N)cc5CC4)CC3)c[nH]c12.Cl` (centres undefined), the Inhibition is 18%.

In turn, `CN(C)CCNCc1ccc(-c2cccc(-c3nc4ccccc4[nH]3)c2)cc1.O=C(O)C(F)(F)F` displayed an Inhibition of 31%.

Turning to `CN(C)CCCOc1ccc(CCCCc2ccc(Cl)cc2C(=O)c2ccccc2)cc1.O=C(O)C(=O)O`, the Inhibition was 8%.

Turning to `O=C(Cn1c(CCc2cccc(F)c2F)cc(=O)c2ccccc21)N(Cc1ccc(-c2ccc(C(F)(F)F)cc2)cc1)C1CCN(CCN2CCOCC2)CC1.O=C(O)C(O)C(O)C(=O)O`, the Inhibition worked out at 53%.

Compound `Cl.N=C(N)NN=Cc1c2ccccc2c(Cl)c2c(Cl)cccc12` came in with an Inhibition of 71%.

On to `COc1ccc(NC(=O)NC2CCN(c3ccnc4cc(Cl)ccc34)CC2)cc1.O=C(O)C(F)(F)F`, for which the Inhibition is given as 5%.

With `C=CCOC(=O)N1CCC(CNCc2ccc(-c3cccc(-c4nc5cc(F)ccc5[nH]4)c3)cc2)C1.O=C(O)C(F)(F)F` (centres undefined), the Inhibition worked out at 26%.

In turn, `COc1cc(NC(=O)/C=C/c2ccccc2OC(F)(F)F)cc(OCCN2CCCCC2)c1.O=C(O)C(=O)O` came in with an Inhibition of 25%.

Compound `COC(=O)[C@@H](NC(=O)[C@@H](Nc1ccc(C#N)c2ccccc12)C(C)(C)C)c1ccc(O)cc1` yielded an Inhibition of 0%.

In turn, `CN(C)CCN(C)C(=O)c1cc(-c2ccncc2)c(-c2ccc(Cl)c(O)c2)o1.Cl` displayed an Inhibition of 0%.

In the case of `CCC(NC(=O)c1ccccc1NC(=O)c1ccc(C)cc1)C(=O)OC` (centres undefined), the Inhibition is listed as 0%.

Regarding `Br.C=CCN1Cc2c(O)cccc2C(c2ccc(O)c(O)c2)C1` (centres undefined), the Inhibition is given as 0%.

Turning to `Oc1ccc(-c2nc(-c3ccc4oc5ccc(-c6[nH]c(-c7ccc(O)cc7)nc6-c6ccccc6)cc5c4c3)c(-c3ccccc3)[nH]2)cc1`, the Inhibition was determined as 0%.

Turning to `COc1ccc(-c2ccc(NC(=O)c3cccc(F)c3)cc2)cc1CN1CCCN(C)CC1.O=C(O)C(F)(F)F`, the Inhibition was 32%.

In the case of `COc1cccc(-c2cccc(-c3ccc(NC(=O)c4ccc([N+](=O)[O-])o4)cc3)n2)c1`, the Inhibition worked out at 98%.

`FC(F)(F)c1ccc(-c2ccc(CNC3CCN(CCN4CCOCC4)CC3)cc2)cc1` showed an Inhibition of 44%.

Take `N#Cc1ccc(CNCCCCCCCNCc2ccc(-c3ccccc3)cc2)cc1`: the Inhibition was determined as 19%.

In turn, `O=C(Nc1cccc(-c2cccc(-c3nc4cc(C(F)(F)F)ccc4[nH]3)c2)c1)c1ccoc1` gave an Inhibition of 32%.

On to `CN(C)CCOc1ccc(-c2cc(-c3ccc(Cl)c(O)c3)c(-c3ccncc3)[nH]2)cc1.Cl`, for which the Inhibition came to 54%.

`Clc1ccc(-c2cc(-c3csc(NCCN4CCOCC4)n3)on2)c(Cl)c1` had an Inhibition of 39%.

In the case of `Cc1cc(-c2cccc(CNCc3ccc(F)cc3)c2)ccc1S(=O)(=O)NCCN1CCCC1.O=C(O)C(F)(F)F`, the Inhibition was 49%.

For `O=C(Nc1ccc(Br)cc1)c1cc(Br)ccc1NS(=O)(=O)c1cc(C(F)(F)F)cc(C(F)(F)F)c1`, the Inhibition turned out to be 68%.

Consider `CN(C)CCC1CCCc2ccc(NC(=O)Nc3cccc(Cl)c3Cl)cc21.Cl` (centres undefined), for which the Inhibition turned out to be 44%.

For `CN1CCN(CCc2ccc3nc(-c4csc(Cc5cc(Cl)ccc5OCc5ccccc5)n4)[nH]c3c2)CC1`, the Inhibition amounted to 30%.

As to `COc1cc2c(cc1NS(=O)(=O)c1ccc(OCc3ccc(Br)cc3)cc1)CCN(C1CCC1)CC2.Cl`, the Inhibition is 36%.

Compound `O=C(/C=C/c1ccc(Cl)c(Cl)c1)NCC[C@@H]1C[C@H]1CCN1CCC(c2c[nH]c3ccccc23)CC1` came in with an Inhibition of 98%.

`Cc1cccc2nc(-c3ccc(-c4cccc(CNCc5ccccc5)c4)cc3)[nH]c12.O=C(O)C(F)(F)F` displayed an Inhibition of 3%.

Regarding `Br.CC1(C)NC(N)=NC(=N)N1OCCOc1ccc(Cc2ccccc2)cc1`, the Inhibition amounted to 62%.

Turning to `O=C(/C=C/c1ccc(Cl)c(Cl)c1)N1CCC(CCCN2CCC(c3c[nH]c4ccc(O)cc34)CC2)CC1`, the Inhibition was 60%.

The compound `O=C(O)C(F)(F)F.c1cc(CN2CCC(CCN3CCCCC3)CC2)cc(-c2csc(-c3nc4ccccc4[nH]3)c2)c1` showed an Inhibition of 89%.

`O=C(O)C(F)(F)F.O=S(=O)(NC1CCN(c2ccnc3cc(Cl)ccc23)C1)c1ccc(F)cc1` (centres undefined) showed an Inhibition of 3%.

`Br.Clc1ccc(-c2nc(-c3ccncc3)c[nH]2)cc1Cl` returned an Inhibition of 1%.

Take `Cc1ccc(Nc2nc(-c3ccccn3)cs2)nc1`: the Inhibition came out at 60%.

Consider `CCOc1cc(CC)ccc1C1CCN(CCCCNC(=O)c2ccc(NC(=O)c3ccc(Cl)cc3)cc2)CC1.Cl`, for which the Inhibition is 11%.

`Cc1c(-c2cccc(C(C)(C)NCCCN3CCCCC3)c2)cnc(N)c1C.Cl`: the Inhibition was 5%.

Turning to `CC[C@H](NC(=O)c1c(CCCN2CCN(c3ccccc3)CC2)c(-c2ccccc2)nc2cc(O)ccc12)c1ccccc1`, the Inhibition is reported as 12%.

With `O=C(Nc1cccc(-c2cccc(-c3nc4cc(F)ccc4[nH]3)c2)c1)Nc1ccc(F)c(F)c1F`, the Inhibition turned out to be 83%.

`CS(=O)(=O)N1CC2(CCN(CCC(NC(=O)NCc3ccc(Cl)c(Cl)c3)c3ccc(Cl)c(Cl)c3)CC2)c2ccccc21` (centres undefined) displayed an Inhibition of 19%.
